From the supplement of paper PMC12067093, “Discovery and optimisation of a covalent ligand for TRIM25 and its application to targeted protein ubiquitination” (Chemical Science, 2025)
About 21,000 targets were measured; listed, in parts, are those with the largest changes and a random draw of the rest.

Compound: CC1Cc2ccccc2N1C(=O)C1CCCN(C1)C(=O)CCl (mixture of isomers) [TRIM25 ligand 11 (diastereomer mixture)]
Assay: probe-labelled cysteine peptide fold change vs DMSO (competition) (log2 fold change); higher = less target engagement (more negative = stronger competition)
Details: THP-1, incubation time: 4 h
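Note: competitive chemoproteomic profiling in live THP-1 cells with an iodoacetamide desthiobiotin (IA-DTB) probe, comparing probe-labelled peptide intensities in compound-treated cells against DMSO-treated controls.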

UniProt Q7Z5K2, sequence (Q7Z5K2 whole entry, looked up): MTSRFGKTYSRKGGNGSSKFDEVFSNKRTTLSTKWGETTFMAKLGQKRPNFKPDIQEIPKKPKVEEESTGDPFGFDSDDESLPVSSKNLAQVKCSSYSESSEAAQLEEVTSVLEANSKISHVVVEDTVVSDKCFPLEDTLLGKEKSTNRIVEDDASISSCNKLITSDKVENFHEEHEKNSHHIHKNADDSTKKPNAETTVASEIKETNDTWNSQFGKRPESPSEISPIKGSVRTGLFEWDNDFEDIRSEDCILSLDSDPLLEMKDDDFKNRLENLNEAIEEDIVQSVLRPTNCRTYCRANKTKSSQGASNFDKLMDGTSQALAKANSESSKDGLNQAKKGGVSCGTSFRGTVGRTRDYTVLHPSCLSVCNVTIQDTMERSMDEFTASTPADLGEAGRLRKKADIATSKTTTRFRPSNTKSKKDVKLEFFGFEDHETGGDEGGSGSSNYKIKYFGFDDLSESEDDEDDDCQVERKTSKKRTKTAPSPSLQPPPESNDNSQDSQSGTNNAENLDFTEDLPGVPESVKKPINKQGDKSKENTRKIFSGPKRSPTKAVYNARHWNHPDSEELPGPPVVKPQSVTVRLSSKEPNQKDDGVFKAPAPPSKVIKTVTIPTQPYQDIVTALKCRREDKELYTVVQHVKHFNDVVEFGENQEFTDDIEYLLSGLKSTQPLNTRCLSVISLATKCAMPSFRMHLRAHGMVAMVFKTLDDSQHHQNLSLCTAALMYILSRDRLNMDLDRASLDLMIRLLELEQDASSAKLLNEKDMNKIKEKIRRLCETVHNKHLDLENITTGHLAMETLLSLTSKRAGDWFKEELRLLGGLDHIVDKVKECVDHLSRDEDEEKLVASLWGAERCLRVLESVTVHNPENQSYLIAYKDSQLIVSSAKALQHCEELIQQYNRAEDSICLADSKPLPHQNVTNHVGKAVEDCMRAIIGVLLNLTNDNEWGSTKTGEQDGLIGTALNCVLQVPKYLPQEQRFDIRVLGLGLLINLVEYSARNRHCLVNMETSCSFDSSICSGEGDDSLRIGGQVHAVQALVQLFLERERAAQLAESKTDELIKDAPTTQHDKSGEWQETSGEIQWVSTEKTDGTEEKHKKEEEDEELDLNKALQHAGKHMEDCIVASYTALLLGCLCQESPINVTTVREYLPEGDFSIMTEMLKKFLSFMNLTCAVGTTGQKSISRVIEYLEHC
UniProt Q5JSH3, sequence (Q5JSH3 whole entry, looked up): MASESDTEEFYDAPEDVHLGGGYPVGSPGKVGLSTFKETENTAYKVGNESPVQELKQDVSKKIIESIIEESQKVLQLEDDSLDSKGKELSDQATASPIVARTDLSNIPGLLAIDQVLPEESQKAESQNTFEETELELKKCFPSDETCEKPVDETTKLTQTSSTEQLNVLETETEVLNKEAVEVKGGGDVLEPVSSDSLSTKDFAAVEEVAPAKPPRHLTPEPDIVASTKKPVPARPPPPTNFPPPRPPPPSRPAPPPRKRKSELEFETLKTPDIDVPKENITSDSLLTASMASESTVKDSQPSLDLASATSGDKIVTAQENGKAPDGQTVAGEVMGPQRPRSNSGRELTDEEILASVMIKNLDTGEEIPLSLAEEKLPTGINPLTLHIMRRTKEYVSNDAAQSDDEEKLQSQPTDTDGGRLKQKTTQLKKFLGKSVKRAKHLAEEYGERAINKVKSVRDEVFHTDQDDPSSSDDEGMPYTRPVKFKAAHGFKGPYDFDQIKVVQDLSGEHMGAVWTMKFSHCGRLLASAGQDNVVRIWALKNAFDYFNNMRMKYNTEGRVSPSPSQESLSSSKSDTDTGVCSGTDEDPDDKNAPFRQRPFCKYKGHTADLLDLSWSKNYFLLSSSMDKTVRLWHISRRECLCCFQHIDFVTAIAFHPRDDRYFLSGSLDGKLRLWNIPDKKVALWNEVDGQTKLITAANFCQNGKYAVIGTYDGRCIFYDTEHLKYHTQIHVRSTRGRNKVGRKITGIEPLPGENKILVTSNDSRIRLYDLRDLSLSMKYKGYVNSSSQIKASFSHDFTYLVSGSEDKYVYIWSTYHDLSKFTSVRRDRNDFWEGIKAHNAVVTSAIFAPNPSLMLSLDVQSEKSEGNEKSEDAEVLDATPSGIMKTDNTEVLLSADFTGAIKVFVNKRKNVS
UniProt Q01831, sequence (Q01831 whole entry, looked up): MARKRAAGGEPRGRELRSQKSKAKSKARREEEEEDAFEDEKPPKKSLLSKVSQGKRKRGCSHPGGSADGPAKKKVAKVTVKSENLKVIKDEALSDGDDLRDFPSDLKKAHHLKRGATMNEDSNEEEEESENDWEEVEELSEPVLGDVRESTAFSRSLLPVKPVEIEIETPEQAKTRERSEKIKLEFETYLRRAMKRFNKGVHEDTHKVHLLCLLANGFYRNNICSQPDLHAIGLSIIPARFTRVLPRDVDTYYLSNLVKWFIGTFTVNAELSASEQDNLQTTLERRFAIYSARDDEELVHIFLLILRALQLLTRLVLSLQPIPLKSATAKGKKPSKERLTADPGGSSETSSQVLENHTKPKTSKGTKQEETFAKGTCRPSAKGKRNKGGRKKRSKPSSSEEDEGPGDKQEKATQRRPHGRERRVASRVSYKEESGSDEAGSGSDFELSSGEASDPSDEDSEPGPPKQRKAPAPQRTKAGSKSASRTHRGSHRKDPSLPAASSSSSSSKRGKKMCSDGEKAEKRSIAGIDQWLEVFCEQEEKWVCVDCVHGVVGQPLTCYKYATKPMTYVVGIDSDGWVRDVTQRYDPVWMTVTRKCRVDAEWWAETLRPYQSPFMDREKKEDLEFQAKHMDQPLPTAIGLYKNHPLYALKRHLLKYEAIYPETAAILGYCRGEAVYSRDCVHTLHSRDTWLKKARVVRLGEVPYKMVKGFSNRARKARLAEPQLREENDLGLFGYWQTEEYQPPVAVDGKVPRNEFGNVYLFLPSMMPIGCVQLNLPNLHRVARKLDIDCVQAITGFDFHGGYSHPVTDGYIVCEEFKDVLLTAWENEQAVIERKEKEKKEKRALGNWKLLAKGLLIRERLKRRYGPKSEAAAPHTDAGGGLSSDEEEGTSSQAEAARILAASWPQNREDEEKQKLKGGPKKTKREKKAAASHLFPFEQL
UniProt Q9UNY4, sequence (Q9UNY4 whole entry, looked up): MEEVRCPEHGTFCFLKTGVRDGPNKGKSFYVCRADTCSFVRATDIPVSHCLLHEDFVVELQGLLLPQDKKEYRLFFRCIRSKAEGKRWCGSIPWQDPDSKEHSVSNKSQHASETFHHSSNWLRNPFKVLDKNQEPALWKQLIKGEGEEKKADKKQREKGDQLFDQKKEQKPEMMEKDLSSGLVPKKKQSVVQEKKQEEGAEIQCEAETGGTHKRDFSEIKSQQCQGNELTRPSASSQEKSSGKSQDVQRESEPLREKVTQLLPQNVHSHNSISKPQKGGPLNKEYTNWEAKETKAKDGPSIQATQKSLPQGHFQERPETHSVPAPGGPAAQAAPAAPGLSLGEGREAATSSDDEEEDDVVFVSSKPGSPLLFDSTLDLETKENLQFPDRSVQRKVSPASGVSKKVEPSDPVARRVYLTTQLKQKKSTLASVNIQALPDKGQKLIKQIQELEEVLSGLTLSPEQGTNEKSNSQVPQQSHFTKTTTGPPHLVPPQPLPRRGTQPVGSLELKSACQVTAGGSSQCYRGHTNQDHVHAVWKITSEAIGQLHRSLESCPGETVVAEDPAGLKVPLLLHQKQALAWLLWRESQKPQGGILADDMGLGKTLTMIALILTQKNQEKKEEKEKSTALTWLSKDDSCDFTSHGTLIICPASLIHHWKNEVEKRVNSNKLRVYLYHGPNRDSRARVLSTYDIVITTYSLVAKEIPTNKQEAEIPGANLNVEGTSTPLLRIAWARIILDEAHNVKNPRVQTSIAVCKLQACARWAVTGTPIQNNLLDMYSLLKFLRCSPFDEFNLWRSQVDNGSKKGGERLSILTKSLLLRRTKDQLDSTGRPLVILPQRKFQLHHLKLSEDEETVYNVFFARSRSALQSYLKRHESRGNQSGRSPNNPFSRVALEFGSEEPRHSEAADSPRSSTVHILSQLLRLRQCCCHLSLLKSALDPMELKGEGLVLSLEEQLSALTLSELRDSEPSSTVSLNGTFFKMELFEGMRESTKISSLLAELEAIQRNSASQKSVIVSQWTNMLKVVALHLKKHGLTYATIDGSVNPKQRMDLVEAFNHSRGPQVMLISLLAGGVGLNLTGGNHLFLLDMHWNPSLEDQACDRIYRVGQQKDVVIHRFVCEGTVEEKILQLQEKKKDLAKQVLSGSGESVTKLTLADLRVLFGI
UniProt Q96JC1, sequence (Q96JC1 whole entry, looked up): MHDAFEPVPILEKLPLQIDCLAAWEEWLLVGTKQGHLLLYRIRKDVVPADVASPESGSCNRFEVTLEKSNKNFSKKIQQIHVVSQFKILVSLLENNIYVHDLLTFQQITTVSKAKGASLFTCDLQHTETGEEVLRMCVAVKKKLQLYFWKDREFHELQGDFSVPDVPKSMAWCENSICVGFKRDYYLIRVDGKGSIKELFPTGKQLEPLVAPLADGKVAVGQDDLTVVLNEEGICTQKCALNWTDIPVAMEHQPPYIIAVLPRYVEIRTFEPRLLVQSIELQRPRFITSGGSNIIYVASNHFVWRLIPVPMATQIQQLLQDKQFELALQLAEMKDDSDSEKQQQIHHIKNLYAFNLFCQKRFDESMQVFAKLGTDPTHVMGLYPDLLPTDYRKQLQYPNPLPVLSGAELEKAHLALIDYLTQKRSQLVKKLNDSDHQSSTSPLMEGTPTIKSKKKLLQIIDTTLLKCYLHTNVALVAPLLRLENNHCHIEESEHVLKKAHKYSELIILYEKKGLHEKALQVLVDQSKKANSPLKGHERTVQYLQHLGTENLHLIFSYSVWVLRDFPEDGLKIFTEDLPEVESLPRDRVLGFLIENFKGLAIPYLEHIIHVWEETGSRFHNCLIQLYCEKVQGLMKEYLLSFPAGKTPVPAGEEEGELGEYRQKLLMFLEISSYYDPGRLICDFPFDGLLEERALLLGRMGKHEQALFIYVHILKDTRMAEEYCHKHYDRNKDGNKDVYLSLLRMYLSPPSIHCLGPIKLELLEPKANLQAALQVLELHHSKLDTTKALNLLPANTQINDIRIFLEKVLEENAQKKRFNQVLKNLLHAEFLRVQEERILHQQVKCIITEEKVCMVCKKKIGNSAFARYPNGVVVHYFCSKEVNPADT

Target	probe-labelled cysteine peptide fold change (10 µM)	probe-labelled cysteine peptide fold change (50 µM)
WAPL_Q7Z5K2_891_ALQHCEELIQQYNR (UniProt Q7Z5K2)	0.739	0.496
WDR47_O94967_672_GSIYCVAWSPCGQLLATGSNDK (UniProt O94967)	-0.126	-0.567
VPS39_Q96JC1_681_LICDFPFDGLLEER (UniProt Q96JC1)	0.145	0.086
WDHD1_O75717_781_CVELADLMTQNAVNLAIK (UniProt O75717)	0.0994	0.0632
TUBG1_P23258_316_QTNHCYIAILNIIQGEVDPTQVHK<|>TUBG2_Q9NRH3_316_QTNHCYIAILNIIQGEVDPTQVHK (UniProt Q9NRH3+P23258)	0.00794	-0.013
TXNDC11_Q6PKC3_815_ECLQSEAVLQR (UniProt Q6PKC3)	-0.111	-0.159
UBR7_Q8N806_374_VQQVELICEYNDLK (UniProt Q8N806)	-0.0738	0.0769
TTF2_Q9UNY4_50_ATDIPVSHCLLHEDFVVELQGLLLPQDK (UniProt Q9UNY4)	0.0771	0.271
UBR7_Q8N806_99+101_CDCGNSK (UniProt Q8N806)	-0.0898	-0.168
XPC_Q01831_514_MCSDGEK (UniProt Q01831)	-0.0167	-0.0661
TRPM7_Q96QT4_1426_DQETVCSK (UniProt Q96QT4)	-0.118	-0.219
VAT1L_Q9HCJ6_253+255_ISAEGVDIVLDCLCGDNTGK (UniProt Q9HCJ6)	0.196	-0.072
TXNRD1_Q16881_339_EYCISSDDLFSLPYCPGK (UniProt Q16881)	0.364	0.552
USP40_Q9NVE5_50_NQGGTCYLNSLLQTLHFTPEFR (UniProt Q9NVE5)	-0.26	-0.513
TYK2_P29597_1140_CPCEVYHLMK (UniProt P29597)	-0.0795	-0.214
TSR1_Q2NL82_618_AKEELIFHCGFR (UniProt Q2NL82)	0.00999	0.0707
UBR4_Q5T4S7_1662_LCTFTITQK (UniProt Q5T4S7)	-0.119	-0.0801
WDR44_Q5JSH3_642_ECLCCFQHIDFVTAIAFHPR (UniProt Q5JSH3)	0.143	0.281
WDR7_Q9Y4E6_326_ELLICPPVTR (UniProt Q9Y4E6)	0.0845	0.185
WDFY4_Q6ZS81_878_QVMCEAGLLGTLMASCHR (UniProt Q6ZS81)	0.0899	-0.0334
